The values that follow come from PubChem BioAssay.

The source made the active and inactive calls.

Experiment [1] can be described thus: anti-His antibody binders, primary screen, artefact control for SMM control protein annotation, biochemical, small-molecule microarray, 635 nm fluorescence (AID 1128).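 Further: score merges feature fluorescence with signal-to-noise for each printed compound spot.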 Conditions: anti-His Alexa647 antibody binding, higher = more signal.
For experiment [2], the system named is Human papillomavirus type 1a E7 protein (residues 1-88). Kind of experiment: HPV1a E7 small-molecule binders, primary screen, biochemical, small-molecule microarray, residues 1-88, 635 nm (AID 1129). Conditions: small-molecule microarray binding, fluorescence 635 nm; higher = more signal.
Experiment [3] addresses Focal adhesion kinase 1 (Homo sapiens) (UniProt Q05397). Description: small-molecule microarray binders of FAK, primary screen, biochemical, 635/667 nm fluorescence, BSA, DTT (AID 1130).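 Further: composite of spot emission at 667 nm and signal to noise over triplicate slides.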 Conditions: PTK2 binding, 635 nm fluorescence, higher = more signal.
Experiment [4] concerns Fibrinogen (Alexa647-labelled). Description: fibrinogen binders on compound microarrays, profiling panel, artefact control for SMM control-protein annotation, biochemical, small-molecule microarray, 635/667 nm fluorescence (AID 1131).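 Further: z-score merges 667 nm fluorescence with per-spot signal-to-noise over triplicate slides.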 Conditions: fibrinogen-A647 binding fluorescence, higher = more signal.
The target in experiment [5] is Follistatin (Homo sapiens) (UniProt P19883). Kind of experiment: follistatin binders on small-molecule microarrays, primary screen, biochemical, small-molecule microarray, 635/667 nm fluorescence (AID 1132). Conditions: FST binding, 635 nm fluorescence, higher = more signal.
Sequence of Follistatin (Homo sapiens) (P19883 whole entry, looked up): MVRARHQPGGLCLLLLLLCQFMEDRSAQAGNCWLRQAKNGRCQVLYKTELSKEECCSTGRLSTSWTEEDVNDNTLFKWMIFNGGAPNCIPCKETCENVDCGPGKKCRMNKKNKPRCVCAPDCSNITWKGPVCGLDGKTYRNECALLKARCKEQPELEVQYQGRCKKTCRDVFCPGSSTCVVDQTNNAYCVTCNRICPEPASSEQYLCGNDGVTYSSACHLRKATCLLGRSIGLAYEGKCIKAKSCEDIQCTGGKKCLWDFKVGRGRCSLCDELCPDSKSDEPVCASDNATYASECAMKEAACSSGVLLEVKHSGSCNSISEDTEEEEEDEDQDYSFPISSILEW
The target in experiment [6] is Fibroblast growth factor 2 (Homo sapiens) (UniProt P09038). Kind of experiment: FGF2 binders on small-molecule microarrays, primary screen, biochemical, small-molecule microarray, 635/667 nm fluorescence (AID 1133). Conditions: small-molecule microarray binding, FGF2, fluorescence 635/667; higher = more signal.
Sequence of Fibroblast growth factor 2 (Homo sapiens) (P09038 whole entry, looked up): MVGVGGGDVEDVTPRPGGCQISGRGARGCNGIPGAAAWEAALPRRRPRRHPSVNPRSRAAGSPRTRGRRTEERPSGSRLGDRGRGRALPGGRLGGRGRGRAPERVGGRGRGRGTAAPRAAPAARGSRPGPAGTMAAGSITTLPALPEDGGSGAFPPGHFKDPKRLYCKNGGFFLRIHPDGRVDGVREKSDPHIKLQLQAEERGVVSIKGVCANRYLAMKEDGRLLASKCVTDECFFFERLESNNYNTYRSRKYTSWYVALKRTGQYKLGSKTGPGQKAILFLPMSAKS
Experiment [7] can be described thus: mitochondrial membrane potential change in A549 cells, profiling panel, cell-based, JC-1 fluorescence, basal, 24 h, 100 nL (AID 1138).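 Further: A549 lung adenocarcinoma cells under basal conditions with no added stimulus; test concentration not given here.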 Conditions: higher = more signal.
The test system of experiment [8] is Lefty1. Kind of experiment: Lefty1 binders on small-molecule microarrays, primary screen, biochemical, small-molecule microarray, 635/667 nm fluorescence (AID 1139). Conditions: small-molecule microarray binding, fluorescence 635/667; higher = more signal.
Experiment [9] relates to wheat germ agglutinin (Triticum aestivum), Alexa647-labelled. Description: wheat germ agglutinin binders on compound microarrays, profiling panel, artefact control for SMM control-protein annotation, biochemical, small-molecule microarray, 635/667 nm fluorescence (AID 1140).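 Further: score merges 667 nm feature emission with signal to noise over triplicate slides.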 Conditions: WGA-A647 binding, 635 nm fluorescence, higher = more signal.
The target of experiment [10] is Luciferin 4-monooxygenase (Photinus pyralis) (UniProt P08659). Kind of experiment: firefly luciferase enzyme inhibitors, primary screen, biochemical, luminescence, purified enzyme, 2006 set (AID 1141).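 Further: cell-free assay with purified firefly luciferase at 100 ng per well in PBS; test concentration not given here.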 Conditions: SteadyGlo luminescence, 30 min, higher = more signal, called active from +8 up or from −8 down.
Sequence of Luciferin 4-monooxygenase (Photinus pyralis) (P08659 whole entry, looked up): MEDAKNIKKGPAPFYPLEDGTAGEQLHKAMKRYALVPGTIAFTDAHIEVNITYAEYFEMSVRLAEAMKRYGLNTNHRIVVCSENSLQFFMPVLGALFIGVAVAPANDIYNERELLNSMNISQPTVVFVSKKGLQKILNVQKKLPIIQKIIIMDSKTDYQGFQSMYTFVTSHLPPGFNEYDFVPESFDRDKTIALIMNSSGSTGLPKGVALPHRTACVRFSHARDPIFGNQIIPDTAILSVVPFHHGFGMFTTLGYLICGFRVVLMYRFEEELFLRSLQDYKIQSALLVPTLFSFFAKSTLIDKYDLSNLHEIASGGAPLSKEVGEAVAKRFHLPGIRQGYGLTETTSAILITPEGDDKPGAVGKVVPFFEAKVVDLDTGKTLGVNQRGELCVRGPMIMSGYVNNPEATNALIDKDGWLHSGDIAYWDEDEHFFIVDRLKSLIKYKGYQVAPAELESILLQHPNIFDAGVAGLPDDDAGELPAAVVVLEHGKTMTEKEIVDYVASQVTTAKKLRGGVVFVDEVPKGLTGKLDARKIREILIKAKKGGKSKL

Sequence of Focal adhesion kinase 1 (Homo sapiens) (Q05397 whole entry, looked up): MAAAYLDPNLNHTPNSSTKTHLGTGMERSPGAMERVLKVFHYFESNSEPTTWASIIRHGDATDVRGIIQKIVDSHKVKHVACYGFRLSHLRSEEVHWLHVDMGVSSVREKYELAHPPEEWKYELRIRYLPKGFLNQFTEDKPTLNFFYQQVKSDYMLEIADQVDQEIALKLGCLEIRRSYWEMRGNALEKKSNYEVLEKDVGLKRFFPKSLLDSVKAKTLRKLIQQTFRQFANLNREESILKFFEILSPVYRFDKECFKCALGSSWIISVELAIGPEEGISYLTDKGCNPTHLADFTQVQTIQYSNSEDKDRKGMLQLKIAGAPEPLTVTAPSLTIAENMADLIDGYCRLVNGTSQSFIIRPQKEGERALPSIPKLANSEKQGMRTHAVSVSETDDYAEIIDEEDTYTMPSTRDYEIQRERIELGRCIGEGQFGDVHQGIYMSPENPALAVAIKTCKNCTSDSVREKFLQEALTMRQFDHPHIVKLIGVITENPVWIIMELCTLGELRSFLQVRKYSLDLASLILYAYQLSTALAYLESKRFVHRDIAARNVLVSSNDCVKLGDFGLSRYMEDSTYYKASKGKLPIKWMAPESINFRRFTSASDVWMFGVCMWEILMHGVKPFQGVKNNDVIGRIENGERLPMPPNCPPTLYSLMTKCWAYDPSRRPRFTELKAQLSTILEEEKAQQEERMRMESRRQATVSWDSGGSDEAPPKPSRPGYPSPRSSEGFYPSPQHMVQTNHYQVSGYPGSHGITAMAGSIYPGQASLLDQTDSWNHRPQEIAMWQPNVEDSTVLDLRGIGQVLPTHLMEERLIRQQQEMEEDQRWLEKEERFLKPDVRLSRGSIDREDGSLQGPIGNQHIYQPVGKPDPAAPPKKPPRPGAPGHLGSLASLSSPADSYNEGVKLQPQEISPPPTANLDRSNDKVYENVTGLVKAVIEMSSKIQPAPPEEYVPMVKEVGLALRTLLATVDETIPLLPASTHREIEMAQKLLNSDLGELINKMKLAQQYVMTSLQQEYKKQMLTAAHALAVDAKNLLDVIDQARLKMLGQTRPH

On to `Cc1c(NC(=O)/C(C#N)=C/C=C/c2ccccc2[N+](=O)[O-])c(=O)n(-c2ccccc2)n1C`, for which the composite z-score in [1] amounted to 0.526; in experiment [2], 0.876; in experiment [3], 1.01; in experiment [4], 0.867; in experiment [5] it was 0.771; in [6] it was 0.334. Further, the composite z-score in experiment [8] stood at 0.557; in experiment [9], 0.154. For the same compound, the z-score in experiment [7] was 0.511; in [10], -4.64 (inactive).

Consider `COc1ccc([Si](C)(C)[C@@H]2[C@@H](CCO)O[C@]3(C(=O)N(Cc4cccc(N5C(=O)c6cccc7cccc5c67)c4)c4ccccc43)[C@H]2C)cc1`, for which the composite z-score is 1.06 in experiment [1]; 0.848 in experiment [2]; -0.123 in [3]; 0.136 in [4]; 0.004 in experiment [5]; -0.0148 in [6]. For the same compound, the values for the composite z-score in [8] and in experiment [9] were 0.626 and 0.0034, respectively. Also, the z-score is -0.43 in experiment [7] and -0.508 (inactive) in experiment [10].

Turning to `CCCCN1CC=CC23O[C@@H]4C=CCOC(=O)[C@@H]4[C@H]2C(=O)N(C(C)CO)[C@@H]3C1=O` (stereo not given in full), the composite z-score in experiment [1] is -0.461; in experiment [2] it was -1.01; in experiment [3], -0.243; in [4], -1.32; in experiment [5], -1.55; in experiment [6], -0.588. Besides, the composite z-score in experiment [8] is -1.56; in experiment [9], -1.02. The z-score was -0.414 in [7] and -0.313 (inactive) in [10].

Consider `[N-]=[N+]=Nc1ccccc1[C@H]1OC(c2ccc(OCCCO)cc2)=N[C@@]1(CCS(=O)(=O)c1ccccc1)C(=O)N1CCCCC1`, for which the composite z-score in [1] is 2.65; in experiment [2] it was 1.23; in [3], 0.944; in [4], 0.989; in experiment [5], 0.83; in experiment [6] it was -0.0535. Besides, the composite z-score is -0.0647 in [8] and 1.27 in [9]. The z-score in experiment [7] is -1.11; in experiment [10] it was -11.7 (active).

For `C=C(/C(=C/C[C@@H](OC(=O)c1ccncc1)c1ccccc1OCCO)c1cc(C(=O)OC)ccc1OC)C(C)C`, the composite z-score in experiment [1] was 0.0652; in [2], 1.2; in experiment [3], 0.378; in experiment [4] it was -0.325; in [5], 0.64; in experiment [6], 0.806. Moreover, the composite z-score in experiment [8] was found to be 0.782; in [9], 0.986. The z-score in experiment [7] was 3.35; in experiment [10], -1.47 (inactive).

For `C=CCNC(=O)[C@@H]1[C@H]2C(=O)O[C@H](c3ccccc3)[C@H](c3ccccc3)N2[C@H](c2ccc(OCCO)cc2)[C@@]12C(=O)N(C(=O)OCCOC)c1ccc(C#CC3=CCCCC3)cc12`, the composite z-score came to 0.864 in experiment [1]; 1.23 in [2]; 0.677 in experiment [3]; 0.871 in [4]; 1.31 in [5]; 0.985 in [6]. Moreover, the composite z-score in experiment [8] came to 1.05; in experiment [9], 0.522. In addition, the z-score in experiment [7] was -1.03; in experiment [10], -1.25 (inactive).

`COc1ccc([Si](C)(C)[C@H]2[C@H](CCn3cc([C@H](O)c4ccccc4)nn3)O[C@@]3(C(=O)N(Cc4ccc(N5CCC5=O)cc4)c4ccccc43)[C@@H]2C)cc1`: the composite z-score in [1] was 0.814; in experiment [2], 0.578; in [3], -0.441; in [4], -0.116; in [5] it was 1.25; in experiment [6], 1.47. The composite z-score in experiment [8] was 1.18; in experiment [9], 0.264. Also, the z-score was 0.527 in experiment [7] and 0.465 (inactive) in [10].

As to `COC(=O)[C@H](Cc1ccccc1)N1CC(/C=C/C2CC2)=C[C@@H]1[C@@H](O)Cc1ccccc1`, the composite z-score in experiment [1] amounted to 0.303; in experiment [2], 1.14; in [3], 0.28; in experiment [4], 0.971; in [5], 0.958; in [6], 0.418. Further, the values for the composite z-score in [8] and in [9] were 1.26 and 0.982, respectively. For the same compound, the z-score in experiment [7] was 0.33; in experiment [10] it was -0.186 (inactive).

`C=CC[C@@H](OC(=O)Nc1ccc(OC)cc1)c1ccc(OCCO)cc1`: the composite z-score in [1] was -0.662; in [2], -0.646; in [3] it was -0.676; in experiment [4], -3; in experiment [5] it was -0.787; in experiment [6], -1.6. Also, the composite z-score in experiment [8] was -0.999; in [9] it was -0.262. Moreover, the z-score in experiment [7] was -0.371; in experiment [10] it was -5.18 (inactive).

In the case of `C=CCN1C(=O)[C@]2(CC=C)N=C(c3ccc(OCCCO)cc3)O[C@@H]2c2ccccc21`, the composite z-score is 3.19 in experiment [1]; 1.16 in experiment [2]; 0.496 in [3]; 0.297 in experiment [4]; 1.39 in experiment [5]; 1.56 in experiment [6]. Besides, the composite z-score was determined as 0.768 in experiment [8] and 1.14 in experiment [9]. The results for the z-score in [7] and in experiment [10] were -0.998 and -3.31 (inactive), respectively.

For `C=CC[C@]1(C(=O)N(C)C)N=C(c2ccc(OCCCO)cc2)O[C@H]1c1ccccc1N=[N+]=[N-]`, the composite z-score in experiment [1] is 2.04; in [2], 1.22; in experiment [3] it was 0.264; in [4], 1.02; in [5] it was 0.899; in experiment [6], -0.267. Further, the values for the composite z-score in experiment [8] and in experiment [9] were -0.0297 and 1.25, respectively. The z-score in experiment [7] is 1.08; in [10] it was -9.41 (active).

Take `COc1ccc([Si](C)(C)[C@H]2[C@H](CCO)O[C@@]3(C(=O)N(Cc4cccc(N5CCCCC5=O)c4)c4ccccc43)[C@@H]2C)cc1`: the composite z-score in experiment [1] was found to be 1.16; in experiment [2], 1.15; in experiment [3], 0.362; in experiment [4], 0.848; in experiment [5], 1.26; in experiment [6], 0.403. The results for the composite z-score in experiment [8] and in [9] were 1.06 and 0.418, respectively. For the same compound, the z-score was 0.589 in [7] and -1.34 (inactive) in experiment [10].

For `CO[C@H]1O[C@H](CO)[C@@H](OC(=O)Nc2ccc(C(F)(F)F)cc2)[C@H](OC(=O)Nc2ccc3c(c2)OCO3)[C@H]1OC(=O)Nc1ccc2c(c1)OCO2`, the composite z-score turned out to be 2.97 in experiment [1]; 1.17 in experiment [2]; 1.33 in experiment [3]; 0.806 in [4]; 0.977 in experiment [5]; 0.395 in experiment [6]. The composite z-score in experiment [8] was 0.871; in experiment [9], 1.07. The z-score in experiment [7] is -1.16; in [10] it was -7.72 (inactive).
